# Calls of active or inactive are those of the source.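 How the source made its calls, unless noted: active means inhibition above 20% together with a positive visual image hit; inconclusive means visual image hit but inhibition not above 20%; inactive means no visual image hit.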
# Columns and labels:
# [1] = inhibitors of TNFa-induced NFkB p65 translocation, primary screen, imaging, HUVEC, MLSMR starter and 10KST1 sets (AID 438); conditions: HUVEC TNFa-induced p65 nuclear translocation; cell count: measured here: nuclei count (cytotoxicity indicator), at 2.08 µM; inhibition: at 2 µM, stronger effect = higher value, 0% TNFa-plus-vehicle, 100% no-TNFa wells;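 further: compound added about 3h40 before a 20 min TNFalpha stimulation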;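 on inhibition: signal is the nuclear over cytoplasmic p65 intensity ratio per well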
# [2] = reduction of polyQ htt aggregates in cells – imaging, exon1htt(103Q)mCFP cells, high-content imaging, primary screen (AID 483;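 active means visual image review flags a hit and inhibition of aggregation exceeds 20%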;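 further: compound exposure lasted 3 days before fixation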;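 on nuclei count: percent of the per-plate median nuclei count of sample wells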); conditions: exon1htt(103Q)mCFP cell line, aggregate imaging, at 2 µM; inhibition of aggregation: stronger effect = higher value; nuclei count: measured here: cell count, toxicity
# [3] = endothelial E-selectin expression blockers – imaging, HUVEC, immunofluorescence, MLSMR starter and 10KST1 sets, primary screen (AID 487;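 active means visually confirmed hit in the image check and inhibition above 20%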;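 on inhibition: signal is fraction of cell area covered by stained E-selectin grains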;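 on nuclei count: 100% = median nuclei count of all wells on the same plate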); conditions: HUVEC TNFalpha-induced E-selectin immunofluorescence imaging, at 2 µM; inhibition: stronger effect = higher value; nuclei count: measured here: cell number, toxicity
# [4] = biological target: Voltage-gated potassium channel subunit beta-2 (Rattus norvegicus) (UniProt P62483); assay: inhibitors of rat Kvbeta2 reductase activity – biochemical, NADPH fluorescence, primary screen (AID 622;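 active means fluorescence slope higher than the sample average by over 3 SD, cut at about -0.22 in these data, passing the limit was not always enough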;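 further: slope of raw intensity against log time taken from 70 to 1610 s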); conditions: recombinant KvBeta, 4-cyanobenzaldehyde reduction, at 10 µM, stronger effect = higher value
# Voltage-gated potassium channel subunit beta-2 (Rattus norvegicus), sequence (P62483 whole entry, looked up): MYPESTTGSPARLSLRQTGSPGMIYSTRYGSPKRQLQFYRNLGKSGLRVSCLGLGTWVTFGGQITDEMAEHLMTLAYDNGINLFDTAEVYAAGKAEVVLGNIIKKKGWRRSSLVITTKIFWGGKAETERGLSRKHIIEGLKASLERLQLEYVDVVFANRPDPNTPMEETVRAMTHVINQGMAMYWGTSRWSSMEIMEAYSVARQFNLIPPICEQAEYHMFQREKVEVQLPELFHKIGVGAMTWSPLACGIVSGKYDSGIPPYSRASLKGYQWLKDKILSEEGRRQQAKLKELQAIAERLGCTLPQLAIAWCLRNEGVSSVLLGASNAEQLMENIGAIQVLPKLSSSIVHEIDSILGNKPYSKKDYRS
# [5] = biological target: Voltage-gated potassium channel subunit beta-2 (Rattus norvegicus) (UniProt P62483); assay: enhancers of rat Kvbeta2 NADPH turnover – biochemical, NADPH fluorescence, primary screen (AID 623;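 active means NADPH fluorescence slope more negative than the mean of all samples by about 3 SD, 99.7% confidence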;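 further: fluorescence intensity change per second fitted from 20 to 320 s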); conditions: Recombinant KvBeta, NADPH fluorescence decrease slope, 10 min; at 10 µM; stronger effect = lower value
# [6] = biological target: Alpha-2C adrenergic receptor (Homo sapiens) (UniProt P18825); assay: compounds altering alpha2C-coupled GIRK flux – cell-based, HEK293 alpha2C/GIRK1/2, thallium flux, primary screen (AID 624;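 active means fluorescence slope after compound addition differing from the mean of all screened samples at 99.7% confidence, in either direction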;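 further: slope of fluorescence ratio to pre-addition baseline per second over 15 to 24 s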); conditions: thallium flux BTC fluorescence, at 10 µM, actives lie on both sides
# Alpha-2C adrenergic receptor (Homo sapiens), sequence (P18825 whole entry, looked up): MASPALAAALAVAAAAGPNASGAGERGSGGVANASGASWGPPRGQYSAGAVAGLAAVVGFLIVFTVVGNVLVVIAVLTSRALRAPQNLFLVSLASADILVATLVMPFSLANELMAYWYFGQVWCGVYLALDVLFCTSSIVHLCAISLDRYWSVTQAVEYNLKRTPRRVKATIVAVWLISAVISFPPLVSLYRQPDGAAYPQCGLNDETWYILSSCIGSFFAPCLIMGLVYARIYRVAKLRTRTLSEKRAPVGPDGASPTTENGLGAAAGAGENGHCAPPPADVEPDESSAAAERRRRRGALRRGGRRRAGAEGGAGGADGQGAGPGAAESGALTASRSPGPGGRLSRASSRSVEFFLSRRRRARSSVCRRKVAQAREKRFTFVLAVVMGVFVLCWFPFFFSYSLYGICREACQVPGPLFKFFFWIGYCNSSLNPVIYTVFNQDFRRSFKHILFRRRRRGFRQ
# [7] = blockers of RIG-like receptor reporter activation – cell-based, Sendai virus stimulus, luciferase, 10K MLSCN set, TLR/RLR signaling modifier project, primary screen (AID 602276;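 active means inhibition at or above 50% at 10 µM; inactive means inhibition below 50%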;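 further: firefly luciferase from ISG56 promoter only with Renilla not read in this screen; 0% = Sendai virus plus DMSO and 100% = medium plus DMSO without virus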); conditions: HEK293 RL24 IRF3 luciferase reporter, at 10 µM, stronger effect = higher value
# [8] = TLR3 IRF3 reporter activation blockers – cell-based, poly I:C stimulus, luciferase, 10K MLSCN set, primary screen (AID 602277;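 active means inhibition of the reporter signal at or above 50%; inactive means inhibition below 50%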); conditions: HEK293-TLR3 RL24 IRF3 luciferase reporter, at 10 µM, stronger effect = higher value
SMILES,cell count [1],inhibition [1],inhibition of aggregation [2],nuclei count [2],inhibition [3],nuclei count [3],fluorescence slope [4],NADPH fluorescence slope [5],slope [6],inhibition [7],inhibition [8]
Nc1c(C(=O)NCc2ccco2)nnn1Cc1ccccc1,277,-13.1% (inactive),5.9% (inactive),94.8%,-65.2% (inactive),115%,-0.399 (inactive),-4.5e-05 (inactive),0.00354 (inactive),8.14% (inactive),3.26% (inactive)
COc1ccc(CNS(=O)(=O)c2ccc3oc(C(=O)O)c(C)c3c2)cc1,624,-4.4% (inactive),-6% (inactive),75.2%,-31.4% (inactive),114%,-0.466 (inactive),8.2e-05 (inactive),0.00607 (inactive),15.6% (inactive),20.3% (inactive)
COc1ccc(CNC(=O)CCc2nc(-c3ccccc3F)no2)c(OC)c1,354,1.7% (inactive),19.9% (inactive),98%,37.2% (inactive),86.3%,-0.378 (inactive),-2e-05 (inactive),0.00384 (inactive),8.05% (inactive),0.538% (inactive)
CCN(CC(=O)O)S(=O)(=O)c1cc(Cl)ccc1Cl,353,5.6% (inactive),10.8% (inactive),97.3%,-33.4% (inactive),75.2%,-0.416 (inactive),-2.7e-05 (inactive),0.00473 (inactive),-0.0466% (inactive),-0.284% (inactive)
CCOC(=O)c1[nH]c(C)c(C(=O)Nc2ccccc2C)c1C,619,12.1% (inactive),-101% (inactive),7.1%,-15.2% (inactive),94.8%,-0.603 (inactive),-5.4e-05 (inactive),0.00703 (inactive),27.7% (inactive),11.1% (inactive)
O=S(=O)(NCc1ccccn1)c1ccc2c(c1)OCCO2,673,11.1% (inactive),-27.1% (inactive),99.3%,-3.6% (inactive),102%,-0.354 (inactive),-8e-05 (inactive),0.00513 (inactive),3.8% (inactive),5.59% (inactive)
CN1C(=S)SC(C)(NO)C1(C)C (centres undefined),446,6.5% (inactive),7.3% (inactive),78.4%,2.9% (inactive),107%,-0.479 (inactive),-0.000139 (active),0.00444 (inactive),15.4% (inactive),16% (inactive)
Cc1ccc(CC2SC(=O)NC2=O)cc1Cl (centres undefined),790,10.4% (inactive),-3% (inactive),97.9%,0% (inactive),119%,-0.488 (inactive),-5.4e-05 (inactive),0.00487 (inactive),10.2% (inactive),12% (inactive)
COc1ccc(Cc2nc(-c3ccc(Br)cc3)no2)cc1,366,6% (inactive),-7% (inactive),105%,-17.5% (inactive),107%,-0.28 (inactive),2e-05 (inactive),0.00781 (inactive),-28.1% (inactive),-62.7% (inactive)
Cc1cc(C(=O)Nc2nnc(C(F)(F)F)s2)no1,342,-4.7% (inactive),-8% (inactive),98%,-25.5% (inactive),106%,-0.447 (inactive),1.8e-05 (inactive),0.00633 (inactive),-1.51% (inactive),-19.4% (inactive)
COc1cccc(-c2nnc(SCC(=O)N3CCCc4ccccc43)o2)c1,642,3.6% (inactive),-6.3% (inactive),100%,-56.4% (inactive),109%,-0.378 (inactive),-5e-05 (inactive),0.00375 (inactive),5.85% (inactive),26.1% (inactive)
c1ccc(CSCc2cn3ccsc3n2)cc1,664,1.2% (inactive),5.1% (inactive),107%,-84.7% (inactive),131%,-0.583 (inactive),-4.2e-05 (inactive),0.00621 (inactive),-50.3% (inactive),-132% (inactive)
CC1(C)OC(=O)N(c2cccnc2)C1(C)O (centres undefined),597,8.1% (inactive),-2.8% (inactive),101%,41.8% (inactive),104%,-0.401 (inactive),-2.3e-05 (inactive),0.00628 (inactive),13.3% (inactive),19.9% (inactive)
O=C(Cn1ncc2c1-c1ccccc1OC2)Nc1ccc(Cl)cn1,462,-2.9% (inactive),-7.1% (inactive),114%,-55% (inactive),116%,-0.573 (inactive),-3.2e-05 (inactive),0.00703 (inactive),9.19% (inactive),29.8% (inactive)
COC(=O)Cn1c2ccccc2c2nc(C)sc21,350,11.4% (inactive),-14.3% (inactive),106%,-59.3% (inactive),125%,-0.439 (inactive),7e-06 (inactive),0.00472 (inactive),-14.8% (inactive),-8.31% (inactive)
O=C(Nc1ccc(F)cc1F)NC1CC(=O)N(Cc2ccccc2)C1 (centres undefined),664,1.6% (inactive),22.4% (inactive),66.3%,4.4% (inactive),103%,-0.571 (inactive),-1.6e-05 (inactive),0.0068 (inactive),-12.5% (inactive),1.35% (inactive)
Cc1cccc(-n2c(SCc3cc(=O)n4ccsc4n3)nc3ccccc32)c1,439,5.1% (inactive),-3.6% (inactive),97.1%,-73.8% (inactive),112%,-0.525 (inactive),1.8e-05 (inactive),0.00495 (inactive),-11% (inactive),-9.49% (inactive)
Nc1ccc(-c2ccc(N)cc2C(F)(F)F)c(C(F)(F)F)c1,510,-15.4% (inactive),-0.4% (inactive),96.5%,-3.6% (inactive),101%,-0.446 (inactive),-9.4e-05 (inactive),0.00482 (inactive),16.9% (inactive),24% (inactive)
Cc1ccc(C)c2[nH]c(=O)c(CCNC(=O)c3ccc(S(=O)(=O)N(C)C)cc3)cc12,596,4.3% (inactive),15% (inactive),125%,-14% (inactive),116%,-0.557 (inactive),-4e-05 (inactive),0.00528 (inactive),3.79% (inactive),22.8% (inactive)
O=C(Nc1ccc2c(c1)OCO2)c1cccc(Cl)c1,407,1.4% (inactive),-14.3% (inactive),107%,-22.5% (inactive),114%,-0.398 (inactive),-4.1e-06 (inactive),0.0047 (inactive),-28.3% (inactive),-70.9% (inactive)
CC1CN(c2nc3ccccc3nc2C(C#N)C(=O)OC2CCCCC2)CC(C)O1 (centres undefined),382,-6.2% (inactive),-28.8% (inactive),116%,-12.3% (inactive),111%,-0.364 (inactive),2.4e-05 (inactive),0.0019 (active),15.1% (inactive),22.4% (inactive)
Oc1ccc(C=Nc2cccc3ncccc23)c(O)c1,682,-40.5% (inactive),-10% (inactive),111%,-138% (inactive),118%,-0.483 (inactive),-2.5e-05 (inactive),0.00472 (inactive),11.3% (inactive),17.3% (inactive)
Cc1ccc(N(C(=O)C2CCC(=O)N2)C2(C(=O)NC3CCCCC3)CCCCC2)cc1 (centres undefined),690,11.9% (inactive),22.8% (inactive),85.5%,-16.1% (inactive),84.9%,-0.558 (inactive),3.4e-05 (inactive),0.00517 (inactive),-4.63% (inactive),5.62% (inactive)
COc1ccccc1C(=O)NC(C)C(c1cccs1)N1CCN(C)CC1 (centres undefined),547,-1.6% (inactive),0.7% (inactive),106%,-38.9% (inactive),114%,-0.394 (inactive),1.2e-06 (inactive),0.00389 (inactive),-13.5% (inactive),-8.87% (inactive)
CC(C)[C@H](NC(=O)NCc1ccc(Cl)cc1)C(=O)O,190,-16.4% (inactive),20.4% (inactive),70.5%,11.6% (inactive),87.2%,-0.604 (inactive),-3.7e-05 (inactive),0.00337 (inactive),13% (inactive),19.3% (inactive)
Cc1nnc(NC(=O)c2ccccc2F)s1,421,6% (inactive),14.2% (inactive),103%,6.9% (inactive),125%,-0.614 (inactive),5.1e-06 (inactive),0.00652 (inactive),-6.19% (inactive),-17.6% (inactive)
COc1ccccc1C(=O)N1CCN(CCc2ccccc2)CC1,341,3.2% (inactive),-5.8% (inactive),100%,6% (inactive),104%,-0.385 (inactive),1.9e-05 (inactive),0.00331 (inactive),8.51% (inactive),0.325% (inactive)
COc1ccc(C(c2sc3nc(C)nn3c2O)N2CCCCC2)cc1 (centres undefined),639,-6.4% (inactive),-33.8% (inactive),114%,-42.5% (inactive),108%,-0.603 (inactive),-4.6e-05 (inactive),0.00737 (inactive),8.51% (inactive),27.4% (inactive)
O=C(NCC(c1cccnc1)N1CCN(c2ccc(F)cc2)CC1)OCc1ccccc1 (centres undefined),568,-6.4% (inactive),-3.7% (inactive),128%,-34.3% (inactive),126%,-0.605 (inactive),7e-06 (inactive),0.00599 (inactive),17.1% (inactive),1.38% (inactive)

# — PubChem BioAssay
